Potency and affinity values are given separately.
Experiments:
Staphylococcus aureus = conditions: Concentration 32 ug.mL-1; ASSAY_TEST Inhibition of Bacterial Growth; detection method Absorption (OD600); MEDIA CAMHB; plate type 384well; NBS; CORNING #3640; time 18 hr
Escherichia coli = conditions: Concentration 32 ug.mL-1; ASSAY_TEST Inhibition of Bacterial Growth; detection method Absorption (OD600); MEDIA CAMHB; plate type 384well; NBS; CORNING #3640; time 18 hr

Compound | Inhibition (Staphylococcus aureus) [%] | Inhibition (Escherichia coli) [%]
c1ccc2nc3c4cccnc4c4ncccc4c3nc2c1 | 8.68 | -14.57
CC(=O)c1cc(C(C)=O)cc(C(C)=O)c1 | 25.72 | -14.66
CC(=NN)c1cc(/C(C)=N/N)cc(/C(C)=N/N)c1 | 18.93 | 9.06
COC(=O)c1ccc(S)cc1 | 8.34 | -21.23
